The values below come from ChEMBL document CHEMBL2218924, “A broad activity screen in support of a chemogenomic map for kinase signalling research and drug discovery” (Biochem J, 2013).

Each structure is given as a SMILES string.

The target in assay [1] is MAP kinase-activated protein kinase 2 (Homo sapiens) (UniProt P49137). To be noted: at 10 µM.
The target of assay [2] is MAP kinase-activated protein kinase 3 (Homo sapiens) (UniProt Q16644). To be noted: at 10 µM.
Assay [3] addresses Serine/threonine-protein kinase MARK1 (Homo sapiens) (UniProt Q9P0L2). To be noted: at 1 µM.
Assay [4] has the same target. To be noted: at 10 µM.
In assay [5] the target is Dual specificity mitogen-activated protein kinase kinase 1 (Homo sapiens) (UniProt Q02750). To be noted: at 10 µM.
Assay [6] deals with Maternal embryonic leucine zipper kinase (Homo sapiens) (UniProt Q14680). Conditions: at 1 µM.
The target is the same in assay [7]. Conditions: at 10 µM.
The target in assay [8] is Misshapen-like kinase 1 (Homo sapiens) (UniProt Q8N4C8). Conditions: at 1 µM.
The target is the same in assay [9]. Conditions: at 10 µM.
For assay [10], the target named is T1, Dual specificity mitogen-activated protein kinase kinase 6 (Homo sapiens) (UniProt P52564).
T1 sequence (whole entry): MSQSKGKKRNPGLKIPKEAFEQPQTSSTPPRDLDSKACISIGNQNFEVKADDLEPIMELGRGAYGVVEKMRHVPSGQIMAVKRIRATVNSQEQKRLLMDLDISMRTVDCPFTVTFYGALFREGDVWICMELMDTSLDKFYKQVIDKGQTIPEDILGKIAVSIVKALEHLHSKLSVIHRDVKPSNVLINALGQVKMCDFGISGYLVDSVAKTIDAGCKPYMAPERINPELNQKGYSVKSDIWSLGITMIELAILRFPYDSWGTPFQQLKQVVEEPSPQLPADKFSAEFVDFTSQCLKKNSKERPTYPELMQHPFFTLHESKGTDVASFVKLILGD
To be noted: at 1 µM.

The target in assay [11] is T1, Dual specificity mitogen-activated protein kinase kinase 6 (Homo sapiens). Conditions: at 10 µM.
Assay [12] deals with T2, Dual specificity mitogen-activated protein kinase kinase 7 (Homo sapiens) (UniProt O14733).
T2 sequence (whole entry): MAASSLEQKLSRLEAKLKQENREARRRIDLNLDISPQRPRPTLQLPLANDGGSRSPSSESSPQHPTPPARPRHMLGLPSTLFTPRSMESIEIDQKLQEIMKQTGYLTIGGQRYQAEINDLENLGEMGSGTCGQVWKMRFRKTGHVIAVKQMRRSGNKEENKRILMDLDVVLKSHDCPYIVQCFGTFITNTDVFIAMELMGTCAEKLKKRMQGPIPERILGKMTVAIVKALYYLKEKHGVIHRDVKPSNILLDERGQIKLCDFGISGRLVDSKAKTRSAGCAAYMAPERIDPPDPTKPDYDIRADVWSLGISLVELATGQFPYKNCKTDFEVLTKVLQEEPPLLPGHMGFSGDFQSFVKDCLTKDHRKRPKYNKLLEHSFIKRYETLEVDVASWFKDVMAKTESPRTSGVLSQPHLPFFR
Conditions: at 1 µM.

Assay [13] concerns the target T2, Dual specificity mitogen-activated protein kinase kinase 7 (Homo sapiens). Conditions: at 10 µM.
Assay [14] addresses Myosin light chain kinase, smooth muscle (Homo sapiens) (UniProt Q15746). Conditions: at 1 µM.
Assay [15] shares this target. Conditions: at 10 µM.
The target in assay [16] is Mitogen-activated protein kinase kinase kinase 9 (Homo sapiens) (UniProt P80192). To be noted: at 1 µM.
Assay [17] has the same target. To be noted: at 10 µM.
Assay [18] addresses Serine/threonine-protein kinase MRCK alpha (Homo sapiens) (UniProt Q5VT25). To be noted: at 10 µM.
Assay [19] concerns the target Dual specificity mitogen-activated protein kinase kinase 1 (Homo sapiens) (UniProt Q02750). To be noted: at 1 µM.
Assay [20] deals with Serine/threonine-protein kinase MRCK alpha (Homo sapiens) (UniProt Q5VT25). To be noted: at 1 µM.
Serine/threonine-protein kinase MRCK alpha (Homo sapiens), sequence (Q5VT25 whole entry): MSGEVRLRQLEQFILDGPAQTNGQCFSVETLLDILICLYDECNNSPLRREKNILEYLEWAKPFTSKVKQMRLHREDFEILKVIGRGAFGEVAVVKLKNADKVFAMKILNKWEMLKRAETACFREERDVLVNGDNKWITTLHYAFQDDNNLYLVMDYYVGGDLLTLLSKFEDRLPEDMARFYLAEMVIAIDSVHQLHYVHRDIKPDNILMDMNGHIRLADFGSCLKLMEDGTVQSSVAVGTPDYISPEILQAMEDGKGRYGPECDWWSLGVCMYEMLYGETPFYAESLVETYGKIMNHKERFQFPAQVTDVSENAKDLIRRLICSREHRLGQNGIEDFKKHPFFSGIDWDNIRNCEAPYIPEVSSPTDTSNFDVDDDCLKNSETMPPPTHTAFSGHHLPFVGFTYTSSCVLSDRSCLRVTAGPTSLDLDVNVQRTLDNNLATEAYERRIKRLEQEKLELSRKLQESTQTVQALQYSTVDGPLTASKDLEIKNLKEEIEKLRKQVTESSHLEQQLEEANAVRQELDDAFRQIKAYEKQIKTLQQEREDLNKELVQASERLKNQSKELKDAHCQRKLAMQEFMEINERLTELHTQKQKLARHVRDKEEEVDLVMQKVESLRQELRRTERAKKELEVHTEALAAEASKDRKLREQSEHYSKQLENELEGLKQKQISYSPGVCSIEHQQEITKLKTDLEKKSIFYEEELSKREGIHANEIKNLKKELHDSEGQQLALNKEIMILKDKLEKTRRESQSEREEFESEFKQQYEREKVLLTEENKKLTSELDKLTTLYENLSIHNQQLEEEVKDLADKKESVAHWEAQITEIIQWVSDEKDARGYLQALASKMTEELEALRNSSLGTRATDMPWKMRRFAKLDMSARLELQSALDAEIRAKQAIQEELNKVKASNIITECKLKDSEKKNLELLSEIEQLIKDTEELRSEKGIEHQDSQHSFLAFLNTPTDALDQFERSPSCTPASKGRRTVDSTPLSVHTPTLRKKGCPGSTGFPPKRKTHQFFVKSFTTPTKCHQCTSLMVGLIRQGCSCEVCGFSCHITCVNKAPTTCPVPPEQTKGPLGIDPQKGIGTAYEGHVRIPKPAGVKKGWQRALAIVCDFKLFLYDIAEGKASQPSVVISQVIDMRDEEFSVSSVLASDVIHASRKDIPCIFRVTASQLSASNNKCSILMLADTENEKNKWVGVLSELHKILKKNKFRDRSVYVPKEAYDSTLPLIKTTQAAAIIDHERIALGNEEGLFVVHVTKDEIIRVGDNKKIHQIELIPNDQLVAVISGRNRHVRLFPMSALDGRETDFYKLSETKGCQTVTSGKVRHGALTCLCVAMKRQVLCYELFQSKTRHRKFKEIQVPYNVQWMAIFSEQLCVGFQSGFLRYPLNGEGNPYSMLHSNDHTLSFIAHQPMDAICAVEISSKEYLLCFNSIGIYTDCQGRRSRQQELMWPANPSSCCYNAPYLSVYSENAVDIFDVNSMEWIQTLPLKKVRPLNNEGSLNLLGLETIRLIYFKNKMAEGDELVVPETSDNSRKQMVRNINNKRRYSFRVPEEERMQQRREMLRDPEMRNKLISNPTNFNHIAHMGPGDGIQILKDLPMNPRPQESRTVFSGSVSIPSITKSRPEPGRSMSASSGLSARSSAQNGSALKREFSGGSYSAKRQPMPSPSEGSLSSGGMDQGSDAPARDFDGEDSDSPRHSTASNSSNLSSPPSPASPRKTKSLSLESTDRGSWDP

Myosin light chain kinase, smooth muscle (Homo sapiens), sequence (Q15746 whole entry): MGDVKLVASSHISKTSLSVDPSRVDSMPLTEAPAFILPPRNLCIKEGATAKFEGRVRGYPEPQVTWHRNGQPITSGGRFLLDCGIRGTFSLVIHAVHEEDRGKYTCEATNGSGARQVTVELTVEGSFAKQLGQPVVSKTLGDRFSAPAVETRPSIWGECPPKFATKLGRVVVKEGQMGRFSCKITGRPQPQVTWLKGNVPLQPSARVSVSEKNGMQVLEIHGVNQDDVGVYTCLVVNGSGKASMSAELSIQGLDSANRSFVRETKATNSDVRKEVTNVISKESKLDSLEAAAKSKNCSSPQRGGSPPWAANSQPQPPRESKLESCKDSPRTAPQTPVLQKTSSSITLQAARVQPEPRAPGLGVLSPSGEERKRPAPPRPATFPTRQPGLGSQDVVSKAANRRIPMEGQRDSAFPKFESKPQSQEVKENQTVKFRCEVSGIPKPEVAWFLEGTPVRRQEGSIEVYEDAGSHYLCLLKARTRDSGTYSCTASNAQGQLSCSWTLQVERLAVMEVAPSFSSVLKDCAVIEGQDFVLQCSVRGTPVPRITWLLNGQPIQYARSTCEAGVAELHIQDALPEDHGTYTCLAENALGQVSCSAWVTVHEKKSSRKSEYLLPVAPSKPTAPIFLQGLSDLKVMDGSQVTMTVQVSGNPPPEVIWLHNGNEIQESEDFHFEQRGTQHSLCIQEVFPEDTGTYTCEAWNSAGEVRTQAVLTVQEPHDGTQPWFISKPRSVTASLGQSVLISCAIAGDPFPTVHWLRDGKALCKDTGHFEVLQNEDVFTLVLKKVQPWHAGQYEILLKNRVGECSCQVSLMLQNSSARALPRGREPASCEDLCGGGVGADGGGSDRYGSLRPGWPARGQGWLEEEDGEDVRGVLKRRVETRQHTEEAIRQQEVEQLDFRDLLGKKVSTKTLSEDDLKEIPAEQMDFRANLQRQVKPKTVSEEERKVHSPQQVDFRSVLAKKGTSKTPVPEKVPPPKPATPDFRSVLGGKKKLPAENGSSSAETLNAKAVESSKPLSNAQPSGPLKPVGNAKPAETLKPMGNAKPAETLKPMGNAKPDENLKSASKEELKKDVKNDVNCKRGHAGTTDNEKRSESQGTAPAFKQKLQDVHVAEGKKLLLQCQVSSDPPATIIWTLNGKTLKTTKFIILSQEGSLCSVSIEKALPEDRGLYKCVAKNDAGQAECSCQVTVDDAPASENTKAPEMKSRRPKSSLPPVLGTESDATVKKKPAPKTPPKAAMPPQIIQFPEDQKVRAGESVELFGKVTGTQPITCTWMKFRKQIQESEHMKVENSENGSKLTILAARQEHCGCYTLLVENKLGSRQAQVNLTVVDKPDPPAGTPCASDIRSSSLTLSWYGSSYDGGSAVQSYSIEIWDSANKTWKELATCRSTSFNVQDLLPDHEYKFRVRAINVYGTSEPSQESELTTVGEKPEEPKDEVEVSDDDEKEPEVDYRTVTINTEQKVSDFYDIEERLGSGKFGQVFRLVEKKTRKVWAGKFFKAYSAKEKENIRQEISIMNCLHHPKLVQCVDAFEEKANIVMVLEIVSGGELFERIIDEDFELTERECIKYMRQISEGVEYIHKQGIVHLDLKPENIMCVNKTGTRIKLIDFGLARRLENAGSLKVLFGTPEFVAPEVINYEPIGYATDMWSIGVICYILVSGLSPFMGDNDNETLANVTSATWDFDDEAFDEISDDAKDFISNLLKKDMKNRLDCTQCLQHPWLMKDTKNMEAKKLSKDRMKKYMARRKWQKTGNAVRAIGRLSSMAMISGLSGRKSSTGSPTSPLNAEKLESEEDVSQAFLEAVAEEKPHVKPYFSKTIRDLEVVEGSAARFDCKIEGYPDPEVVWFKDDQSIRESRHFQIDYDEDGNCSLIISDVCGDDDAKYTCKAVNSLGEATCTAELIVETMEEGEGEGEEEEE
Mitogen-activated protein kinase kinase kinase 9 (Homo sapiens), sequence (P80192 whole entry, looked up): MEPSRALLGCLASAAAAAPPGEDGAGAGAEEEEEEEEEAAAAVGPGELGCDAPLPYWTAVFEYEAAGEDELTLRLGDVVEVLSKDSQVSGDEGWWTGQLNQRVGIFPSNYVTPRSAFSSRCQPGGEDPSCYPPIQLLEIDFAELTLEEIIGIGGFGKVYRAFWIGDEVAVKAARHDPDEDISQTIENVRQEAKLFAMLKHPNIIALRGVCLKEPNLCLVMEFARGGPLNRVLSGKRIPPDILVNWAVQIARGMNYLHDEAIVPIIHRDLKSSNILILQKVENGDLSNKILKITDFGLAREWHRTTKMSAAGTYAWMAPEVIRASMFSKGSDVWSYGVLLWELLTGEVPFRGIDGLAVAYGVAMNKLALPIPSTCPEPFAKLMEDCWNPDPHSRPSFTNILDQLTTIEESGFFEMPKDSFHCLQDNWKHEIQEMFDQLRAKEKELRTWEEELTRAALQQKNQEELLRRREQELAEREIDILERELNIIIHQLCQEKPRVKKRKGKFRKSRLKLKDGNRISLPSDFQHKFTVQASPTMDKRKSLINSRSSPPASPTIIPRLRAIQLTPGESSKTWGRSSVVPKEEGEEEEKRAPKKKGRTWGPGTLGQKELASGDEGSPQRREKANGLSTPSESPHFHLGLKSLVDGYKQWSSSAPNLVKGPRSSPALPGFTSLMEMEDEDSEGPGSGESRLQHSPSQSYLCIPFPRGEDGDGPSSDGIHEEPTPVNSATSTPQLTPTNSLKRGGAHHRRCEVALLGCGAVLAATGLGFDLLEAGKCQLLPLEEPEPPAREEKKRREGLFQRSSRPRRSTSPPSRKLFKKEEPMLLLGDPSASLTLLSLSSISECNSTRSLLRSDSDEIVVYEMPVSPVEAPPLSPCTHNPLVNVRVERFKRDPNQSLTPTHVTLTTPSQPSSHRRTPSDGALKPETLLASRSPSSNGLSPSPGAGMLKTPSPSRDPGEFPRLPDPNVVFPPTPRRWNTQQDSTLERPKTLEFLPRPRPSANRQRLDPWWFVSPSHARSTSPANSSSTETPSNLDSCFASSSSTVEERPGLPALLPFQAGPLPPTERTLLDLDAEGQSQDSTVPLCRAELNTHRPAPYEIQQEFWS
MAP kinase-activated protein kinase 2 (Homo sapiens), sequence (P49137 whole entry, looked up): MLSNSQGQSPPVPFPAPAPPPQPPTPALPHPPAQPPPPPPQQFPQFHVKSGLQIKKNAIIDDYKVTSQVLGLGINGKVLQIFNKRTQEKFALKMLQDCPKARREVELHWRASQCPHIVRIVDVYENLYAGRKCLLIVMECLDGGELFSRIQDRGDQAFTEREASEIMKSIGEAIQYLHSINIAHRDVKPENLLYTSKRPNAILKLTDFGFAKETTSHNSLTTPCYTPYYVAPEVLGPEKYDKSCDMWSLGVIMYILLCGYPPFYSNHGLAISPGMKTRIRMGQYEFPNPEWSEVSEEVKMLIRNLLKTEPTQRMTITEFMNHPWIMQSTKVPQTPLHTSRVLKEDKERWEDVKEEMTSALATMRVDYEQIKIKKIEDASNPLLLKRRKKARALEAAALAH

`Cc1cc2ncc(-c3ccccc3)nc2cc1C`: the residual activity in assay [1] turned out to be 93%; in assay [2] it was 93%; in assay [3], 84%; in [4], 90%; in assay [5] it was 90%; in [6] it was 72%. The residual activity in assay [7] came to 77%; in assay [8], 94%; in assay [9] it was 82%; in [10], 86%; in assay [11], 106%; in assay [12], 76%. Further, the residual activity was 93% in [13]; 77% in assay [14]; 96% in assay [15]; 92% in [16]; 102% in [17]; 81% in [18].
Take `Cc1ccc(NC2=CC(=O)c3sc(C)nc3C2=O)cc1`: the residual activity in assay [1] was determined as 87%; in assay [2], 61%; in [3] it was 87%; in assay [4], 80%; in [19] it was 99%; in assay [5], 116%. In addition, the residual activity in assay [6] is 95%; in assay [7], 85%; in [8] it was 106%; in assay [9], 94%; in [11], 104%; in assay [12], 74%. In addition, the residual activity amounted to 101% in [13]; 101% in assay [14]; 82% in assay [15]; 98% in assay [16]; 90% in assay [17]; 95% in assay [20]. For the same compound, in assay [18], the residual activity amounted to 91%.
As for `O=C1Nc2ccccc2/C1=C1/Nc2ccccc2/C1=N\OCCC(O)CO` (centres undefined), the residual activity is 61% in assay [1]; 80% in assay [2]; 40% in assay [3]; 8% in assay [4]; 26% in assay [19]; 21% in assay [5]. Also, the residual activity in [6] amounted to 7%; in assay [7], 5%; in assay [8], 44%; in [9], 17%; in assay [10] it was 51%; in assay [11] it was 7%. The residual activity amounted to 54% in assay [12]; 5% in assay [13]; 26% in [14]; 20% in assay [15]; 2% in assay [16]; 2% in assay [17]. The residual activity in [20] is 111%; in [18], 107%.
Consider `c1ccc(-c2n[nH]c3c2oc2ccccc23)cc1`, for which the residual activity in [3] was 69%; in [4], 44%; in assay [6] it was 43%; in assay [7], 7%; in assay [8] it was 73%; in assay [9], 34%. Besides, the residual activity in [10] stood at 76%; in assay [11], 89%; in [12] it was 87%; in assay [13] it was 67%; in [14], 66%; in [15], 64%. Besides, the residual activity in assay [16] turned out to be 69%; in [17], 39%; in assay [20] it was 92%; in assay [18], 116%.
As to `CCOc1cc2ncnc(Nc3cccc(Br)c3)c2cc1OCC`, the residual activity in [1] turned out to be 72%; in assay [2], 82%; in assay [3], 82%; in [4], 69%; in assay [19], 117%; in assay [5] it was 50%. The residual activity in [6] worked out at 91%; in [7], 62%; in assay [8] it was 88%; in assay [9], 50%; in assay [10], 81%; in [11], 44%. Moreover, the residual activity in assay [12] came to 91%; in assay [13], 72%; in assay [14] it was 69%; in assay [15], 41%; in [16], 72%; in [17], 26%. In addition, the residual activity was found to be 88% in assay [20] and 99% in assay [18].
As to `O=C(Nc1cccc(Nc2nccc(Nc3cccc(C(F)(F)F)c3)n2)c1)C1CC1`, the residual activity turned out to be 100% in [1]; 107% in [2]; 93% in [3]; 50% in assay [4]; 106% in assay [19]; 77% in [5]. Further, the residual activity in assay [6] is 61%; in [7] it was 63%; in assay [8] it was 87%; in [9] it was 59%; in assay [10], 76%; in assay [11], 51%. The residual activity stood at 85% in assay [12]; 87% in assay [13]; 54% in assay [14]; 66% in assay [15]; 82% in assay [16]; 29% in [17]. The residual activity turned out to be 117% in assay [20] and 130% in [18].
As to `COc1cc2ncnc(Nc3ccc(Oc4ccccc4)cc3)c2cc1OC`, the residual activity in assay [1] turned out to be 108%; in assay [2], 127%; in [3], 83%; in assay [4] it was 81%; in assay [19], 89%; in assay [5], 38%. The residual activity in assay [6] is 76%; in assay [7], 129%; in [8], 99%; in assay [9], 89%; in assay [10] it was 79%; in [11], 83%. In addition, the residual activity in assay [12] stood at 87%; in [13] it was 81%; in [14], 72%; in assay [15] it was 91%; in assay [16] it was 18%; in [17], 4%. In addition, the figures for the residual activity in assay [20] and in assay [18] were 103% and 134%, respectively.
In the case of `CN(C)CCCn1cc(C2=C(c3c[nH]c4ccccc34)C(=O)NC2=O)c2ccccc21`, the residual activity in assay [1] amounted to 73%; in assay [2], 109%; in assay [3], 65%; in [4] it was 25%; in [19] it was 109%; in assay [5] it was 52%. The residual activity in [6] came out at 41%; in assay [7] it was 13%; in assay [8], 84%; in [9], 47%; in assay [12] it was 79%; in assay [14], 20%. Moreover, the residual activity in [15] was found to be 7%; in [16], 58%; in [17], 13%; in assay [20], 115%; in assay [18] it was 76%.
Turning to `COc1cc2ncc(-c3ccccc3)nc2cc1OC`, the residual activity was determined as 80% in assay [1]; 90% in assay [3]; 80% in [4]; 69% in [6]; 60% in [7]; 92% in [8]. Besides, the residual activity in [9] amounted to 62%; in assay [10], 92%; in assay [11], 92%; in assay [12] it was 90%; in assay [13] it was 90%; in assay [14], 78%. For the same compound, the residual activity stood at 86% in assay [15], 94% in assay [16], 60% in assay [17] and 93% in [18].
For the compound `COc1cc2ncnc(Nc3ccc(O)c(Br)c3)c2cc1OC`, the residual activity in [1] was 106%; in assay [2], 106%; in [3], 70%; in assay [4], 54%; in [19], 119%; in [5], 80%. In addition, the residual activity in [6] came out at 73%; in assay [7] it was 28%; in assay [8], 83%; in [9] it was 47%; in assay [10], 88%; in assay [11], 27%. The residual activity in [12] turned out to be 119%; in [13], 94%; in assay [14], 71%; in assay [15] it was 37%; in assay [16] it was 45%; in [17] it was 11%. Besides, the residual activity was 82% in [20] and 84% in assay [18].
Take `CO[C@H]1C[C@@H]2CC[C@@H](C)[C@@](O)(O2)C(=O)C(=O)N2CCCC[C@H]2C(=O)O[C@H]([C@H](C)C[C@@H]2CC[C@@H](O)[C@H](OC)C2)CC(=O)[C@H](C)/C=C(\C)[C@@H](O)[C@@H](OC)C(=O)[C@H](C)C[C@H](C)/C=C/C=C/C=C/1C`: the residual activity in assay [1] was 115%; in assay [2], 133%; in assay [3], 78%; in assay [4] it was 71%; in [19], 132%; in [5], 97%. For the same compound, the residual activity in assay [6] was found to be 88%; in assay [7], 97%; in [8], 81%; in [9] it was 74%; in assay [10], 93%; in assay [11], 82%. Besides, the residual activity in [12] amounted to 102%; in assay [13], 102%; in assay [14], 75%; in assay [15], 101%; in assay [16] it was 91%; in [17] it was 106%. Further, the residual activity is 118% in [20] and 146% in assay [18].
For the compound `COc1ccc(OC)c2c(=S)c3ccccc3[nH]c12`, the residual activity in [2] worked out at 89%; in [3], 87%; in assay [4], 74%; in assay [19], 114%; in [5] it was 110%; in [6], 102%. For the same compound, the residual activity in [7] worked out at 84%; in assay [8] it was 108%; in assay [9], 94%; in [10], 112%; in [11], 96%; in [12] it was 81%. Besides, the residual activity in assay [13] was determined as 90%; in assay [14], 132%; in [15], 71%; in assay [17] it was 89%; in assay [20], 119%; in assay [18] it was 93%.
For `Oc1ccc(Nc2nc(-c3ccc(Cl)cc3)cs2)cc1`, the residual activity was 71% in assay [1]; 116% in assay [2]; 104% in assay [3]; 93% in assay [4]; 106% in assay [19]; 112% in assay [5]. Besides, the residual activity in assay [6] was 114%; in assay [7], 100%; in assay [8], 104%; in assay [9] it was 83%; in assay [10], 82%; in assay [11] it was 52%. The residual activity stood at 91% in assay [12]; 93% in assay [13]; 118% in assay [14]; 56% in [15]; 92% in assay [16]; 36% in assay [17]. Also, the results for the residual activity in assay [20] and in assay [18] were 118% and 135%, respectively.
